Cycloheximide cs: counter-screen for Shiga toxin inhibitors: cycloheximide protein synthesis inhibition. cell reporter, cycloheximide protein synthesis inhibition counterscreen. max response, %. 12% of 300,000 active; in the data active = max response mostly above about 13%, no sharp cut-off; inactive = mostly below about 14%; also: read at 38.3 µM for the half of the compounds with a filed dose; 0% is about no effect
MARV entry inh: inhibitors of Marburg virus binding or cell entry; 1.8% of 300,000 active; Potency, µM (highest dose often 37.8 µM), inactives show top-dose activity change, negative = inhibition, actives largely listed as inhibitors; Marburg virus pseudotyped entry inhibition, cell reporter; AID 540276; calls by dose curve; tested in HEK293 cells; also: potency is read from the fitted curve at half-maximal effect; % is scaled to controls: 0 for no effect and ±100 for the full control effect
Shiga toxin inh: Shiga toxin inhibition. Vero cells, Shiga toxin protein synthesis inhibition reporter. inhibition, % at 38.7 µM. 9.2% of 290,000 active; in the data active = inhibition mostly above about 28%, no sharp cut-off; inactive = mostly below about 43%; also: 0% is about no effect
Lassa entry inh: blocks Lassa virus binding to or entry into cells. Potency, µM (top dose mostly 37.9 µM), inactives show at the highest dose activity change, negative = inhibition, hits mostly inhibitors. 1.2% of 300,000 active. Lassa virus pseudotype entry inhibition, cell reporter; calls by dose curve; tested in HEK293 cells; also: potency is read from the fitted curve at half-maximal effect; % is scaled to controls: 0 for no effect and ±100 for the full control effect; nearly all actives have a fitted effect of over 50% in size
AMA1 RON2 block: AMA1-RON2 (P. falciparum) interaction inhibition; Potency, µM (top dose mostly 58.2 µM), for inactives: top-dose activity change, negative = inhibition, most hits filed as inhibitors; 0.2% of 360,000 active; AlphaScreen AMA1-biotinylated RON2 peptide binding; active = well fitted inhibition curve with a large enough effect; inconclusive = small, poorly fitted or top-dose-only effect; inactive = no such curve, though single readings can be large or run the other way;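 also: potency is read from the fitted curve at half-maximal effect; 0% = vehicle wells and -100% = peptide control; nearly all actives have a fitted effect of over 45% in size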
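AMA1 (3D7) with his tag at 25 nM final met compounds first, then biotinylated RON2 peptide at 25 nM; detection used donor plus acceptor beads, 10 µg/mL apiece, read by AlphaScreen after 30 min at room temperature.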
* hit, by the source's call; u = inconclusive; x = no result shown; + = active, no number; [ ] = remark or other dose. Only a selection was taken, and hits are over-represented in it overall.

SMILES	Cycloheximide cs	MARV entry inh	Shiga toxin inh	Lassa entry inh	AMA1 RON2 block
O=C(Nc1cccc(-c2cnc3ccccc3n2)c1)c1ccncc1	23*	-17%[46.1 µM]	36	2%	7%
N#C/C(=C\c1ccc([N+](=O)[O-])cc1)C(=O)Nc1ccccc1O	31*	u	40	14%	20%
Cc1ccnc(NC(=O)c2cccc(NC(=O)CC3SC(N4CCCCC4)=NC3=O)c2)c1 (centres undefined)	x	x	x	x	-1%
Cc1nc2ccc(NC(=O)Cc3cccc(F)c3)cc2s1	36*	u	39*	u	-8%
O=C(NNC(=S)Nc1ccc(Cl)cc1Cl)c1ccncc1	14*	u	31	19%	26%
COc1ccc(/C(C)=N/OCC(=O)Nc2nc3ccccc3s2)cc1	12*	1%	-2	2%	-4%
CSc1cccc(Nc2nc3c(S(=O)(=O)c4ccccc4)nnn3c3ccc(Cl)cc23)c1	x	2%[46.1 µM]	x	x	x
CCC(C)N(CC(=O)Nc1cccc(C)c1C)C(=O)CCl (centres undefined)	4	7%[46.1 µM]	-2	3.2µM*	11%
CCOC(=O)CN(C(=O)c1snc(C(N)=O)c1N)C(C(=O)NC1CCCCC1)c1ccc(F)cc1 (centres undefined)	-3	x	-4	x	0%
CCN(C(=O)COC(=O)c1cnc(C)cn1)C1CCS(=O)(=O)C1 (centres undefined)	x	u	x	4%	-10%
O=C(NCC1CC1(Cl)Cl)Nc1ccc(Cl)c(Cl)c1 (centres undefined)	15	u	94*	u	9%
COc1ccc(C2=NOC(C(=O)Nc3ccc4c(c3)OCO4)C2)cc1OC (centres undefined)	28*	-11%[46.1 µM]	89*	12%[46.1 µM]	8%
Cn1c(SCC(=O)N/N=C/c2ccc([N+](=O)[O-])s2)nnc1-c1ccc(Cl)cc1	10*	12µM*	-11	u	23%
COC(=O)c1cc(OC)c(OC)cc1NC(=O)Nc1ccc(OC)cc1	-4	u	-8	6%	3%
CC(C)c1ccc(N2C=Nc3ccc(C(C)C)cc3C2)cc1	19*	u	52*	u	-6%
Cc1ccc2oc(=O)n(CCOc3ccccc3)c2c1	35*	0%[46.1 µM]	39*	5%	-25%
c1ccc2c(CNc3ccc(CNc4ncn[nH]4)cc3)cccc2c1	23*	-2%	+	-2%	u
OC(CN1CCNCC1)Cn1c2ccccc2c2ccccc21 (centres undefined)	0	x	-3	x	-9%
CCc1cc2c(=O)n(Cc3ccco3)c(SCC(=O)NCC3CCCO3)nc2s1 (centres undefined)	-3	u	-2	u	-4%
O=C(O)CCC(=O)Nc1ccc(-c2nnc(-c3ccco3)o2)cc1	-2	x	4	x	23%
COc1cc(NC(=S)Nc2ncccc2C)cc(OC)c1OC	20*	x	41	x	69%
COC(=O)C[C@@H]1C[C@@H]2c3cc(NS(=O)(=O)c4ccc(F)cc4)ccc3O[C@@H]2[C@@H](CO)O1	x	x	x	x	-4%
Cc1cc(NC(=O)CSc2nc(C3CC3)nc3sc4c(c23)CCC(C)C4)no1 (centres undefined)	x	0%	x	16%	-5%
O=C(N/N=C/c1cccnc1)c1sc2ccccc2c1Cl	21*	13%[46.1 µM]	17	16%[46.1 µM]	6%
O=C(Nc1nccs1)c1ccc(Br)o1	33*	22%	69*	11%	17%
SMILES	Cycloheximide cs	MARV entry inh	Shiga toxin inh	Lassa entry inh	AMA1 RON2 block
Cc1cc(SCC(=O)c2ccc(Cl)cc2)nc(=O)[nH]1	43*	x	52*	x	42%
O=C(/C=C/c1ccco1)Nc1ccc2c(c1)OCO2	38*	u	113*	u	-1%
COc1ccc(-c2noc(-c3ccc(Br)o3)n2)cc1	30*	0%	69*	u	-4%
N#Cc1ccc(N2Cc3ccccc3C2=NC(=O)c2cccs2)cc1	38*	u	+	-6%	19%
Cc1cc(C(=O)COc2ccccc2[N+](=O)[O-])c(C)n1C1CC1	28*	21%[46.1 µM]	65*	12%[46.1 µM]	4%
O=C(COC(=O)c1ccccc1-n1cnnn1)c1ccc(F)cc1	x	-18%[46.1 µM]	x	-26%	-2%
CCS(=O)(=O)c1ccc2c(c1)N(S(C)(=O)=O)CC(C(=O)NN)O2 (centres undefined)	-1	25%[46.1 µM]	26	10%	4%
NC(=O)c1c(NC(=O)Cc2cccs2)sc2c1CCC2	16*	3%	19*	-13%	-1%
CCN(CC)C(=O)C1=C(C)N(CCCOC)C(=O)C(CC(=O)NCCCN(C)C)C1 (centres undefined)	x	x	x	x	8%
CCN(c1ccc(Cl)cc1)S(=O)(=O)c1nnc(NC(=O)C2CCCCC2)s1	x	x	x	4%[46.1 µM]	x
CCc1nnc(NC(=O)c2ccc3ncsc3c2)s1	18*	x	47*	x	6%

Assay outcomes: PubChem, National Center for Advancing Translational Sciences (NCATS)
